Experimental data taken from PubChem BioAssay (NCI).
Compounds without any hit were thinned out: in the full panel of roughly 79,000, 15% have a hit. Calls of active or inactive are those of the source. Rule as the data show it: active = growth inhibition above about 70%; inactive = the rest.

Experiments:
[1] = NCI Yeast Anticancer Drug Screen. Data for the rad50 strain (AID 155);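 also: 0% = growth of vehicle-only cultures of the same strain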; settings: S. cerevisiae rad50 strain growth inhibition, active compounds read high
Method in brief: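 Compounds were tested on a yeast strain with an engineered DNA damage repair alteration; the reported value is growth inhibition normalised to vehicle treatment.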

[2] = NCI Yeast Anticancer Drug Screen. Data for the mec2-1 strain (AID 157); settings: S. cerevisiae mec2-1 strain, active compounds read high
Method in brief: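 mec2-1 yeast strain, carrying an alteration in DNA damage repair or cell cycle control, was exposed to compounds; growth inhibition was measured relative to vehicle-treated controls.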

[3] = NCI Yeast Anticancer Drug Screen. Data for the sgs1 mgt1 strain (AID 161);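 also: 0% = growth of cultures given vehicle only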; settings: S. cerevisiae sgs1 mgt1 strain, active compounds read high
Method in brief: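 Compounds are added to genetically altered yeast, and growth is compared with cultures given vehicle alone to give percent inhibition.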

[4] = NCI Yeast Anticancer Drug Screen. Data for the cln2 rad14 strain (AID 165);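 also: 0% = growth equal to vehicle treated cultures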; settings: S. cerevisiae cln2 rad14 strain, active compounds read high
Method in brief: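 Yeast carrying cln2 and rad14 alterations (cell cycle control and DNA damage repair) were exposed to compounds. Growth inhibition was measured against vehicle-treated controls.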

[5] = NCI Yeast Anticancer Drug Screen. Data for the bub3 strain (AID 167); settings: S. cerevisiae bub3 mutant strain, active compounds read high
Method in brief: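 Growth of a checkpoint-deficient yeast mutant is measured after compound exposure. Values represent inhibition relative to vehicle.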

[6] = NCI Yeast Anticancer Drug Screen. Data for the mlh1 rad18 strain (AID 175); settings: S. cerevisiae mlh1 rad18 strain growth inhibition, active compounds read high
Method in brief: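 Growth inhibition of the yeast strain was measured after compound exposure and expressed relative to vehicle-treated controls. The strain carries defined defects in DNA damage repair.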

[7] = at 5.0 µM (retest, dose inferred, filed as 0.5)
[8] = at 50.0 µM (retest, dose inferred, filed as 5.0)

Measured: growth inhibition

Nc1ccc(C(=O)N/N=C\c2cccc3ccccc23)cc1
active: [3]; at 50.0 µM 88.9% | [6]; at 50.0 µM 89.3%
inactive: [1]; [7] 0% | [1]; [8] -2% | [1]; at 50.0 µM 61.8% | [2]; [7] -3% | [2]; [8] 13% | [2]; at 50.0 µM 60.6% | [3]; [7] 0% | [3]; [8] 0% | [4]; [7] -4% | [4]; [8] 3% | [4]; at 50.0 µM 34.4% | [5]; [7] 6% | [5]; [8] 22% | [5]; at 50.0 µM 50.8% | [6]; [7] -1% | [6]; [8] 21%

CCCOC(=O)C(S)C(S)C(=O)OCCC (configuration not stated)
active: [4]; [8] 90% | [5]; [8] 94% | [6]; [8] 75%
inactive: [1]; [7] 23% | [1]; [8] 50% | [1]; at 50.0 µM 11.1% | [2]; [7] 2% | [2]; [8] 32% | [2]; at 50.0 µM 2.15% | [3]; [7] -16% | [3]; [8] 53% | [3]; at 50.0 µM 12.4% | [4]; [7] 19% | [4]; at 50.0 µM 40% | [5]; [7] 5% | [5]; at 50.0 µM 26.8% | [6]; [7] 2% | [6]; at 50.0 µM 48.2%

Cc1ccc(NC(=O)COC(=O)c2cccc3c(=O)c4ccccc4[nH]c23)cc1
active: [1]; [8] 89% | [1]; at 50.0 µM 74.8% | [2]; [8] 80% | [3]; [8] 89% | [5]; [8] 81% | [5]; at 50.0 µM 72% | [6]; [8] 94%
inactive: [1]; [7] 51% | [2]; [7] 27% | [2]; at 50.0 µM 43.3% | [3]; [7] 40% | [3]; at 50.0 µM 29.6% | [4]; [7] 21% | [4]; [8] 69% | [4]; at 50.0 µM 61.6% | [5]; [7] 42% | [6]; [7] 49% | [6]; at 50.0 µM 49.5%

COc1ccc2c(c1)CN1C(CCC3c4ccccc4NC31)C2 (configuration not stated)
active: [1]; at 50.0 µM 88.5% | [2]; at 50.0 µM 72.3% | [3]; at 50.0 µM 86.7% | [6]; at 50.0 µM 90.5%
inactive: [1]; [7] -17% | [1]; [8] 16% | [2]; [7] -5% | [2]; [8] 11% | [3]; [7] -5% | [3]; [8] 30% | [4]; [7] 26% | [4]; [8] 11% | [4]; at 50.0 µM 51.3% | [5]; [7] -35% | [5]; [8] 13% | [5]; at 50.0 µM 61.6% | [6]; [7] -12% | [6]; [8] 27%

O=C(OC1C=C=CS(=O)(=O)CC#C/C=C\1)c1cnc2ccccc2n1 (configuration not stated)
inactive: [1]; [7] 15% | [2]; [7] -17% | [3]; [7] -28% | [4]; [7] 15% | [5]; [7] -36% | [6]; [7] 19% | [6]; at 50.0 µM 69.3%
active: [1]; [8] 96% | [1]; at 50.0 µM 76.9% | [2]; [8] 95% | [2]; at 50.0 µM 75.8% | [3]; [8] 91% | [3]; at 50.0 µM 74.3% | [4]; [8] 90% | [4]; at 50.0 µM 78.5% | [5]; [8] 94% | [5]; at 50.0 µM 79.5% | [6]; [8] 97%

CSC1=NSC(c2ccccc2)=C(c2ccccc2)S1
active: [4]; [8] 88%
inactive: [1]; [7] 7% | [1]; [8] 9% | [1]; at 50.0 µM 7.95% | [2]; [7] -15% | [2]; [8] 10% | [2]; at 50.0 µM -1.45% | [3]; [7] -11% | [3]; [8] 0% | [3]; at 50.0 µM 27.8% | [4]; [7] 33% | [4]; at 50.0 µM 62.5% | [5]; [7] 9% | [5]; [8] 43% | [5]; at 50.0 µM 43.1% | [6]; [7] 5% | [6]; [8] 16% | [6]; at 50.0 µM 10.2%

CCCCC(=O)OC1=C(Br)C(=O)c2ccccc2C1=O
active: [1]; [8] 98% | [1]; at 50.0 µM 96.3% | [2]; [8] 100% | [3]; [8] 96% | [3]; at 50.0 µM 81.1% | [4]; [8] 88% | [5]; [8] 97% | [6]; [8] 98% | [6]; at 50.0 µM 75.3%
inactive: [1]; [7] 20% | [2]; [7] 24% | [2]; at 50.0 µM 63% | [3]; [7] 10% | [4]; [7] 3% | [4]; at 50.0 µM -11.8% | [5]; [7] 14% | [5]; at 50.0 µM 13.8% | [6]; [7] 37%

O=NNc1ccc(-c2ccc([N+](=O)[O-])cc2)cn1
inactive: [1]; [7] 18% | [1]; [8] 47% | [1]; at 50.0 µM 25.4% | [2]; [7] 11% | [2]; [8] 37% | [2]; at 50.0 µM 5.85% | [3]; [7] 8% | [3]; [8] 31% | [3]; at 50.0 µM 30.6% | [4]; [7] 26% | [4]; [8] 31% | [4]; at 50.0 µM 34.2% | [5]; [7] 14% | [5]; [8] 18% | [5]; at 50.0 µM -11.7% | [6]; [7] 10% | [6]; [8] 48% | [6]; at 50.0 µM 30.1%

COc1ccc(/C=C/Cc2cc3c(cc2O)OCO3)cc1
inactive: [1]; [7] -15% | [1]; [8] 13% | [1]; at 50.0 µM -4.05% | [2]; [7] -2% | [2]; [8] -10% | [2]; at 50.0 µM -9.7% | [3]; [7] 12% | [3]; [8] 5% | [3]; at 50.0 µM 13.1% | [4]; [7] 3% | [4]; [8] -2% | [4]; at 50.0 µM 25.8% | [5]; [7] -2% | [5]; [8] 14% | [5]; at 50.0 µM 17.2% | [6]; [7] -6% | [6]; [8] 1% | [6]; at 50.0 µM 0.85%
